Most compounds without a hit are left out; they make up all but 9.3% or so of the library.
FMDV antiviral = antivirals against foot and mouth disease virus; Potency, µM (top dose mostly 57.9 µM), for the others: at the highest dose activity change, negative = inhibition, actives largely listed as inhibitors; 410,000 tested, 1.2% active; FMDV antiviral cell-based qHTS; calls by dose curve; tested in HEK293T cells; also: read-out not given here; potency is read from the fitted curve at half-maximal effect; nearly all actives have a fitted effect of over 45% in size
Vaccinia mCherry = vaccinia inhibition (mCherry reporter); Vaccinia virus mCherry reporter infection, fluorescence; Potency, µM (top dose mostly 36.5 µM), without a hit: at the highest dose activity change, negative = inhibition, actives largely listed as inhibitors; 310,000 tested, 0.63% active; calls by dose curve; tested in A549 cells; also: potency is read from the fitted curve at half-maximal effect; nearly all actives have a fitted effect of over 35% in size
VACV Venus inh = inhibitors of vaccinia virus (Venus reporter); Vaccinia virus Venus reporter expression, fluorescence; 330,000 tested, 0.46% active; Potency, µM (titrated, usually from 36.5 µM), inactives show top-dose activity change, negative = inhibition, most hits filed as inhibitors; calls by dose curve; tested in A549 cells; also: potency is read from the fitted curve at half-maximal effect; nearly all actives have a fitted effect of over 30% in size
HCMV inh = inhibitors of human cytomegalovirus | 410,000 tested, 4.5% active | HFF cells, HCMV-luciferase reporter, 72 h; stronger effect = lower value | activity change, negative = inhibition, % at 57.5 µM; in the data active = activity change below about -60%; inconclusive = no clear call, values can overlap the other calls; inactive = above about -39%
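Two compound doses tested in HFFs infected with HCMV-luciferase, MOI 1 PFU/cell, 72 h at 37C. Lysate luminescence read with OneGlo; data normalized against buffer-only and 10uM Salinomycin inhibitor controls.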
Sm TGR block = blocks Schistosoma mansoni thioredoxin glutathione reductase. Q962Y6. purified TGR, DTNB reduction, TNB absorbance 405 nm. Potency, µM (highest dose often 114 µM), inactives show at the top dose activity change, negative = inhibition, usual class: inhibitors. AID 485364. 360,000 tested, 3% active; also: potency is read from the fitted curve at half-maximal effect; nearly all actives have a fitted effect of over 60% in size
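TGR 20 nM + NADPH 100 uM (dispensed conc.), cpd preinc 15 min RT; start with NADPH (500 uM addition) then DTNB (15 mM addition). Kinetic TNB absorbance, 405 nm filter. Four-parameter Hill fit across titration.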
HCV inh = HCV inhibition | Huh7.5.1 HCVcc-Cre infection, luciferase reporter, 44 h | AID 651820 | Potency, µM (top dose mostly 41.8 µM), without a hit: at the highest dose activity change, negative = inhibition, hits mostly inhibitors | 340,000 tested, 3.4% active; also: potency is read from the fitted curve at half-maximal effect
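Compounds are dispensed onto cells plated 4 h earlier at 1,000 per well, with HCVcc-Cre virus (about 0.5 moi) added next. Following 44 h of culture, luminescent signal is measured for 15 sec after 15 min with substrate at room temperature.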
* = called active by the depositor; i = inactive; u = inconclusive; x = no result given; [ ] = dose if it differs, or a comment. Unless noted, calls follow the shape of the dose curve; as a rule, active = well fitted curve in the direction sought with a large enough effect; inconclusive = small, poorly fitted or top-dose-only effect, or another doubt; inactive = no such curve, though single readings can be large; an effect the other way counts as inactive or inconclusive. % is scaled to controls: 0 for no effect and ±100 for the full control effect.

SMILES | FMDV antiviral | Vaccinia mCherry | VACV Venus inh | HCMV inh | Sm TGR block | HCV inh
COc1ccc(C[C@H]2CN3C(=NC[C@@H]3C(C)C)N2C[C@H](C)NC(=O)c2ccc(C)c(Br)c2)cc1 | -15% | u | u | -37 | 15% | -9%
Cc1ccc(NC(=O)N2CCCC2C(=O)Nc2ccc3c(c2)OCO3)cc1 (stereo not given) | 10% | u | -5% | 0 | -2% | -4%
CCOc1ccc(C(C)=O)cc1COC(=O)C1=COCCO1 | 2% | x | -13% | 10 | 28µM* | 10µM*
Nc1nonc1-n1nnc(C(=O)N/N=C/c2ccccc2Cl)c1CSc1ccccc1 | 5% | -19% | -21% | -17 | -17% | -6%
Cc1oc2ccc(O)c(CN(C)C)c2c1C(=O)c1ccccc1 | 0% | -21% | -23% | 10 | -1% | 29%
O=C(C1CCCN1S(=O)(=O)c1cccc2nsnc12)N1CCN(c2ccccc2)CC1 (stereo not given) | -3% | x | x | x | -2% | 15%
CCN1CCN(Cc2c(O)ccc3c2O/C(=C\c2ccc(C)cc2)C3=O)CC1 | 20% | x | x | -33 | u | -3%
CCc1c(C2(O)CCCCC2)[nH]c2ccc(C(F)(F)F)cc12 | 40µM* | -28% | u | -26 | -3% | u
COc1ccc2c(=O)c3c(=O)n(Cc4ccco4)c(-c4ccco4)nc3oc2c1 | 13% | x | x | 1 | 40µM* | -28%
CC(=O)Nc1ccc(NC(=O)COC(=O)c2c3c(nc4ccccc24)CCN(Cc2ccccc2)C3)cc1 | u | u | -29% | 26 | -7% | 13µM*
COc1cc(OC)c(OC)cc1CNCc1ccc2c(c1)OCO2 | 3% | x | x | -12 | 45µM* | 1%
Cc1ccc(C)c(CN2C(=O)c3ccccc3S(=O)(=O)c3ccc(C(=O)NCc4ccccc4)cc32)c1 | 17% | -11% | -7% | u | 4% | x
Cc1ccc2cccc(NC(=O)c3ccc(Br)o3)c2n1 | 0% | x | x | 142 | -28% | 10µM*
O=C1CCc2c(ccc3ccccc23)O1 | -18%[146 µM] | -14%[87.9 µM] | -7%[87.9 µM] | x | x | x
N#Cc1nc(COc2ccccc2Cl)oc1NCCc1ccccc1 | -20% | i | -9% | 1 | -24% | x
CCOc1cc(CN2CCSCC2)ccc1O | 18% | x | x | -17 | 40µM* | -13%
CCCCOC(=O)Nc1cc(Cl)ccc1C | 2% | x | -12% | -81* | 14% | -10%
CN(C)CCNc1ncnc2c1sc1nc(N3CCOCC3)c3c(c12)CC(C)(C)SC3 | u | x | x | u | -14% | 10µM*
CS(=O)(=O)c1ccc(Sc2nc3ccccc3[nH]2)c([N+](=O)[O-])c1 | -19% | x | x | u | -15% | -12%
CCN(CC)S(=O)(=O)c1ccc(NC(=O)c2ccc(N3CCCC3=O)cc2)cc1 | u | -19% | -12% | -76* | x | u
COc1ccc(NC(=O)CN2CCCCCC2)cc1OC | 3% | -6% | -6% | -22 | -12% | -3%
CCCCn1c(O)c(/C(CC)=N/N2CCCCC2c2cccnc2)c(=O)[nH]c1=S (stereo not given) | 0% | -15% | -9% | -63* | -1% | -28%
Cc1c(O)c(CN2CCCC2)cc2c1oc(=O)c1ccccc12 | 22% | x | x | -21 | 50µM* | u
O=[N+]([O-])c1cccc(-c2ccn[nH]2)c1 | 1% | x | x | -34 | 7% | 0%
S=C(Nc1ccccc1)N1CCC(Cc2ccccc2)CC1 | u | i | -17% | 4 | 7% | u
SMILES | FMDV antiviral | Vaccinia mCherry | VACV Venus inh | HCMV inh | Sm TGR block | HCV inh
Cc1[nH]n(-c2ccccc2)c(=O)c1C(C[N+](=O)[O-])c1ccc(Cl)cc1 (stereo not given) | u | i | -3% | u | 1.6µM* | 3%
CCCCOC(=O)n1c(=O)oc2ccccc21 | 17% | x | -17% | -101* | 5% | 15%
CCCCn1c(N)c(N(CCOC)C(=O)C2CCN(S(=O)(=O)c3ccc(Cl)cc3)CC2)c(=O)[nH]c1=O | -19% | -14% | -2% | -70* | -1% | 11%
COc1ccc(CNc2cc(C)ccn2)c(O)c1 | 17% | u | -4% | 4 | 7.1µM* | -3%
O=C(CCNC(=O)c1ccc(Br)cc1)NC1CCCc2ccccc21 (stereo not given) | -6% | u | 11% | -81* | -2% | -22%
FC(F)Oc1ccc(NC(=S)NNc2ccnc3cc(Cl)ccc23)cc1 | u | -11% | -11% | -88* | 11% | 4µM*
O=S(=O)(c1ccccc1)c1nc(-c2ccccc2F)oc1N1CCOCC1 | 15% | -3% | 8% | -10 | -12% | x
Nc1nc(Nc2ccccc2F)nc(N2CCCC2)c1[N+](=O)[O-] | 13% | -19% | u | 58 | -2% | 8.9µM*
CC(C)c1ccc(NC(=O)N2CCc3ccccc3C2)cc1 | 39% | i | -20% | 48 | 6% | -25%
O=[N+]([O-])c1cccc(/C=C/c2ccccc2)c1 | x | -15% | -13% | x | x | x
N=c1oc2cc(O)ccc2cc1C(=O)Nc1ccc(Br)cc1 | -16% | u | u | -90* | -13% | u
CCOc1cc(CNCC2CCCO2)cc(Br)c1OCC(N)=O (stereo not given) | -17% | x | x | -69* | 0% | -11%
CCc1c(C)c(C#N)c2nc3ccccc3n2c1-n1nc(C)cc1C | -28% | -8% | -5% | 11 | 1% | 5%
O=C1c2cccc3c(O)ccc(c23)C(=O)N1Cc1ccco1 | 0% | -11% | i | -25 | 6.3µM* | -5%
CN(C(=O)CSc1nc2ccc(NC(=O)c3ccc(F)cc3)cc2s1)c1ccccc1 | u | -13% | -28% | -81* | -1% | x
Cc1onc(-c2c(Cl)cccc2Cl)c1C(N)=S | 5% | u | -5% | -11 | 0% | 0%
COC(=O)C1=C(c2cccc(OCc3ccccc3)c2)C[C@@H]2CC[C@H]1N2C(=O)NCc1ccccc1 | -1% | -20% | u | -30 | 0% | u

Screens from PubChem BioAssay.
